SMN2 splice enh – qHTS Assay for Enhancers of SMN2 Splice Variant Expression; HEK293 SMN2-luciferase splicing reporter, luminescence, 30-36 h; Potency, µM (titrated, usually from 46.1 µM), without a hit: top-dose activity change, positive = activation, actives largely listed as activators; 210,000 tested, 2.8% active; note: % of control where 0% means no effect; nearly all actives have a fitted effect of over 55% in size
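HEK293 cells carry an SMN2 […]–luciferase reporter in which exon 7 inclusion puts luciferase in frame. Cells were plated 10-12 h before compound addition, then incubated 30-36 h at 37C. ONE-Glo luminescence was read; sodium butyrate at 4.5 mM final served as control.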
NPC1 promoter act – qHTS Assay for NPC1 Promoter Activators; Huh7 NPC1 promoter luciferase reporter, 24 h; Potency, µM (top dose mostly 9.22 µM), without a hit: top-dose activation, most hits filed as activators; 320,000 tested, 2.4% active; note: % of control where 0% means no effect; nearly all actives have a fitted effect of over 60% in size
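Luminescence from an NPC1 promoter-driven luciferase reporter in stably transfected Huh7 cells was measured after 24 h compound treatment at 37 °C, followed by 10 min ambient incubation with luciferase detection reagent.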
FLuc modulator – qHTS profiling assay for firefly luciferase inhibitor/activator using purifed enzyme and Km concentrations of substrates (counterscreen for miR-21 project) | Luciferin 4-monooxygenase (Photinus pyralis), P08659 | purified FLuc, Km substrates, luminescence inhibition | Potency, µM (doses to about 57.5 µM), for inactives: at the top dose activity change, negative = inhibition, usual class: inhibitors | 360,000 tested, 6.9% active;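 note: plate controls were vehicle for no effect and reference inhibitor for full effect; nearly all actives have a fitted effect of over 55% in size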
Target sequence (P08659 whole entry, looked up): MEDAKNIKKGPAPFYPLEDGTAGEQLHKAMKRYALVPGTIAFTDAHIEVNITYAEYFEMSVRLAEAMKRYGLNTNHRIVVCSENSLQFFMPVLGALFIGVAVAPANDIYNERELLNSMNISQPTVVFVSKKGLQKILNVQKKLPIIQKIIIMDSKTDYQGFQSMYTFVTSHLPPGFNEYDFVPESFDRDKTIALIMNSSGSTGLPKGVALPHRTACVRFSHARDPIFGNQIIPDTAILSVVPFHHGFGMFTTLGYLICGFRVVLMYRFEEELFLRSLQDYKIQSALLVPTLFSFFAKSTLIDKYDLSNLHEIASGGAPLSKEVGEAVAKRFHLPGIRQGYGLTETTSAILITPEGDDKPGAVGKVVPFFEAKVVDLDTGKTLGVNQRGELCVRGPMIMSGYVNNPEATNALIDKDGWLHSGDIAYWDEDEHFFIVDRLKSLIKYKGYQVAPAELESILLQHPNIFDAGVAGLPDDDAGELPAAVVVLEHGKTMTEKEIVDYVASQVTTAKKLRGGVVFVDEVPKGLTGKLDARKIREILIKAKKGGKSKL
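Biochemical qHTS of compounds, final roughly 60 µM downward over six points, against 10 nM purified firefly luciferase using Km concentrations of substrates (10 uM D-luciferin, 10 uM ATP) in Tris acetate pH 7.5 buffer; luminescence output.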
ELG1 genotox – qHTS screen for small molecules that induce genotoxicity in human embryonic kidney (HEK293T) cells expressing luciferase-tagged ELG1 | HEK293T ELG1-luciferase reporter, luminescence, 16 h | Potency, µM (titrated, usually from 46 µM), inactives show at the top dose activity change, positive = activation, actives largely listed as activators | 330,000 tested, 1.3% active; note: % of control where 0% means no effect; nearly all actives have a fitted effect of over 60% in size
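Genotoxic stress is detected as increased luminescence from luciferase-tagged ELG1 in HEK293T cells, measured with ONE-Glo after a 16 hr treatment at 37 °C.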
ELG1 DNA repair – qHTS screen for small molecules that inhibit ELG1-dependent DNA repair in human embryonic kidney (HEK293T) cells expressing luciferase-tagged ELG1; HEK293T ELG1-luciferase reporter, luminescence, 16 h; DNA damage induced by 5-fluorouridine; Potency, µM (doses to about 46.1 µM), for the others: at the highest dose activity change, negative = inhibition, most hits filed as inhibitors; 330,000 tested, 2.3% active; note: % is set by controls: 0 for no effect and ±100 for the full control effect; nearly all actives have a fitted effect of over 55% in size
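Reporter activity after DNA damage by 5-fluorouridine is monitored. Compound-treated cells incubate 16 hr at 37 °C, then ONE-Glo is added for 30 min before luminescence reading.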
Rab9 prom act – qHTS Assay for Rab9 Promoter Activators. Potency, µM (titrated, usually from 9.22 µM), for inactives: at the top dose activation, negative = inhibition, actives largely listed as activators. Huh7 Rab9 promoter-luciferase reporter, luminescence, 24 h. 320,000 tested, 2.8% active; note: % of control where 0% means no effect; nearly all actives have a fitted effect of over 60% in size
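Luminescence from Amplite-detected luciferase (10 minutes, ambient) reports Rab9 promoter activation. Before that, stable Rab9-luciferase Huh7 cells (1500/well, reduced-serum OP-MEM I plus 10% FBS) were exposed to compound for 24 hours at 37C.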
Numbers without * were called inactive; u = inconclusive; x = not tested or not shown; [ ] = remark or other dose. An excerpt weighted towards active compounds, which were near 9.2% of everything screened. Calls come from the whole dose curve; as a rule, active = well fitted curve in the direction sought with a large enough effect; inconclusive = small, poorly fitted or top-dose-only effect, or another doubt; inactive = no such curve, though single readings can be large; an effect the other way counts as inactive or inconclusive. Potency is the fitted concentration of half-maximal effect.

SMILES | SMN2 splice enh | NPC1 promoter act | FLuc modulator | ELG1 genotox | ELG1 DNA repair | Rab9 prom act
Cn1ccnc1SCC(=O)NC1CCCC1 | x | 0% | 0% | -2% | 21% | 5%
COc1ccc(-c2nc(NC(=O)c3cc(C(C)(C)C)nn3C)sc2C)cc1 | -43% | -5% | -8% | -9% | 8.2µM* | -3%
O=C(N/N=C/c1cccnc1)c1cccc(F)c1 | x | 5% | u | 7% | u | 3%
O=C(CN1C(=O)NC2(CCCC2)C1=O)N1CCN(S(=O)(=O)c2ccc(Cl)c(C(F)(F)F)c2)CC1 | x | -1% | 4% | -2% | 4% | -1%
Cc1c(C(=O)OCC(=O)N2CCN(c3ccccc3)CC2)oc2ccccc12 | x | x | x | -3% | u | x
O=C(NCc1ccccc1)C(=O)NCC(c1ccc2c(c1)OCO2)N1CCOCC1 (stereo not drawn) | x | x | 1% | x | x | x
Cc1cc(-c2nnc(SCC(=O)Nc3ccc(C)c(C)c3)n2N)n[nH]1 | x | 18% | 11µM* | 1% | 23% | 6%
CCc1nnc(SCc2cc(C)ccc2C)c2cc3sc(C)cc3n12 | x | x | -8% | x | x | x
COc1cccc(-c2ocnc2C(=O)Nc2ccc(N3CCOCC3)cc2N2CCOCC2)c1 | x | 2% | 2% | -6% | 18µM* | 2%
CC(=O)Nc1nc2ccc(NC(=O)c3ccco3)cc2s1 | 28% | 21% | u | u | u | u
CCOc1ccc(NC2=C(Cl)C(=O)N(Cc3ccccc3)C2=O)cc1 | x | -4% | 0% | -1% | -11% | 12%
Cc1ccccc1-n1c(C)cc(/C=C(\C#N)C(=O)NCC2CCCO2)c1C (stereo not drawn) | -7% | 0% | 0.95µM* | 10µM* | u | u
Cc1ccc(C(=O)Nc2ccccc2C(=O)NCc2ccco2)cc1S(=O)(=O)N1CCCCC1 | -6% | -1% | -15% | -4% | 12µM* | -2%
Cc1ccc(C)c(OCCn2cc(/C=C(\C#N)C(=O)NCC3CCCO3)c3ccccc32)c1 (stereo not drawn) | -17% | -3% | -9% | -8% | 16µM* | -7%
O=C(Nc1cccnc1)c1ccc(-c2ccccc2)cc1 | -2% | u | 2.4µM* | u | u | u
C[C@H](CO)N1C[C@H](C)[C@@H](CN(C)S(=O)(=O)c2cccs2)Oc2ccc(NC(=O)Cn3cnnn3)cc2C1=O | x | x | x | 7% | -3% | x
Cc1ccccc1OCC(=O)N/N=C/c1ccc2c(c1)OCCO2 | 12% | 1% | 27µM* | 4% | 6% | -1%
COc1cccc(-c2nc(N3CCCC3)c3ccccc3n2)c1O | x | 1% | 15µM* | -5% | u | -3%
Cc1nn(-c2ccccc2)c(C)c1/C=N/NC(=O)c1ccccc1O | x | 2% | 1.9µM* | 9% | u | 12%
CCOc1ccc(C(=O)NCC2OCCc3ccccc32)cc1 (stereo not drawn) | 24% | 8% | 17µM* | 4% | u | 13%
CCc1ccc(Nc2sc(C(=O)c3ccccc3)c(N)c2S(C)(=O)=O)cc1 | 5% | x | 6% | x | x | x
CC(=O)c1ccc(NC(=O)c2c(C)nn(-c3ccccc3)c2Cl)cc1 | x | 0% | -3% | 0% | -6% | -3%
COc1cccc(/C=N/Nc2nnc(C)n2N)c1O | x | 9% | -13% | -4% | -3% | 8%
COc1ccc2nc(/C=N/NC(=O)CCCCCNC(=O)OC(C)(C)C)ccc2c1 | x | 3.2µM* | 11µM* | 4% | u | 4µM*
Cc1nnc(N2CCCC(C(=O)NCCc3ccc(Cl)cc3)C2)c2nn(-c3ccccc3)c(C)c12 (stereo not drawn) | x | x | -19% | x | x | x
SMILES | SMN2 splice enh | NPC1 promoter act | FLuc modulator | ELG1 genotox | ELG1 DNA repair | Rab9 prom act
COc1cccc(CNC(=O)[C@H](CCSC)NC(=O)N2CCn3c2nc2ccccc23)c1 | x | -2% | -1% | -8% | 18µM* | -2%
CN(C(=O)Nc1ccc(Cl)cc1Cl)C1CCCC1 | x | u | 19µM* | u | u | 4µM*
Cc1cc(SCC(=O)c2ccccc2)nc(=O)[nH]1 | x | 2.5µM* | 15µM* | 12%[9.26 µM] | u | 4µM*
Cc1ccnc(NC(=O)c2ccc(C(=O)c3ccccc3)cc2)c1 | x | 3.5µM* | 0.95µM* | u | u | 2µM*
CCOC(=O)c1cc2c(=O)c3cc(C)ccc3oc2nc1C | x | 2.8µM* | 1.9µM* | u | u | 3.2µM*
COc1ccc(C(=O)OC(C)C(=O)NC2CCCCC2C)cc1S(=O)(=O)N1CCOCC1 (stereo not drawn) | x | -3% | 1% | 2% | u | -3%
COc1cccc(NC(=O)C(=O)N2CCOCC2)c1 | 13µM* | 24% | 19µM* | u | u | u
Cc1cc(NC(=O)c2cccs2)ncc1NC(=O)c1cccc(F)c1 | u | 27% | 19µM* | u | u | 3.2µM*
CCOc1ccc(/C=C2/SC(=O)NC2=S)cc1 | u | 25% | 17µM* | 7% | u | u
CC(C)N(Cc1nc(-c2ccc(Cl)cc2)no1)C(=O)c1ccc(C(C)(C)C)cc1 | -1% | x | 2% | x | x | x
O=C(C1CCCN(S(=O)(=O)c2ccc(F)cc2)C1)N1CCCC1 (stereo not drawn) | -4% | 11% | 1% | 0% | 11% | -4%
Cc1ccc(S(=O)(=O)N/N=C/c2ccccc2O)cc1[N+](=O)[O-] | -25% | -1% | 15µM* | 11% | 8% | -1%
CC(=O)Nc1cccc(C(=O)N/N=C/c2ccccc2F)c1 | u | 3.2µM* | 1.3µM* | 7.3µM* | u | 0.79µM*
O=C(Nc1ccc(Br)cc1)N1CCC(CN2CCCC2)CC1 | x | x | -5% | x | x | x
Brc1ccc(-c2ncc3ccccn23)cc1 | x | 3.2µM* | 13µM* | u | u | 3.2µM*
CCOc1ccc2c(c1)sc(=NC(=O)C1CC1)n2C | 11µM* | x | 7.6µM* | x | x | x
Cc1cccc(N2C(=O)N3[C@H]4c5ccccc5OC[C@@H]4[C@@H](c4ccccc4)[C@@]3(C)C2=O)c1 | x | x | x | -1% | -17% | x
Cc1cc(C)nc(N/N=C/C=C/c2ccccc2)n1 | 1% | -2% | u | 1% | u | 7%
